Assay outcomes: PubChem BioAssay, several laboratories
An excerpt weighted towards active compounds, which were near 2.7% of everything screened.
ATG4B inh: ATG4B protease inhibitors, primary screen, biochemical, fluorescence, uHTS; 0.51% of 340,000 active; ATG4B cleavage of LC3-PLA2, NBD-HPC fluorescence, 1 h; AID 504462, 2011; inhibition, % at 8.33 µM; in the data active = inhibition above about 40%
Target sequence (Q9Y4P1 whole entry, looked up): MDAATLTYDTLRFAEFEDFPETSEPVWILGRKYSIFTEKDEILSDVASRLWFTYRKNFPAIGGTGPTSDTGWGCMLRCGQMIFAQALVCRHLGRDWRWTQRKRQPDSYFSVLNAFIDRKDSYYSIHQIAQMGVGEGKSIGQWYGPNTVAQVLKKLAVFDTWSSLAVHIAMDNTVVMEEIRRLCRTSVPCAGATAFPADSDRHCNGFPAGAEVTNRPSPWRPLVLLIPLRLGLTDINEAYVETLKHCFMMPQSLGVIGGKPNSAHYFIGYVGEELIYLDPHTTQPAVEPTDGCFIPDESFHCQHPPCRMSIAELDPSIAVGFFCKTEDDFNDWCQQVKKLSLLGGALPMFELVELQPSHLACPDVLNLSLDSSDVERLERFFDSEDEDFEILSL
F508del corr: F508del CFTR correction, initial screen, CFBE line, single point; 0.36% of 350,000 active; CFBE cells, YFP halide quenching; stimulated with forskolin plus potentiator P3; % fluorescence drop versus neutral controls; AID 720511, 2013; activity (quench increase), % at 7.58 µM;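 active = mean added fluorescence quench of at least 8% versus neutral control, with both replicates also reaching 8%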;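 also: cells transiently co-express mutant CFTR-F508del with the halide-sensitive YFP; corrector assay measuring rescue of mutant channel to the surface after 24 h compound exposure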
CendR NRP1 mod: modulators of CendR peptide binding to NRP-1, primary screen, biochemical, fluorescence polarization, uHTS; Neuropilin-1 (Homo sapiens), O14786; FAM-RPARPAR peptide binding to NRP-1; inhibition, % at 25 µM; 0.85% of 360,000 active; AID 602438, 2012;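 active = inhibition or corrected inhibition above about 18%, plus a signal ratio from 0.5 to 1.5, limit read from the data, passing the limit was not always enough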
SKN-1 block: suppressors of acrylamide-induced Pgst-4::GFP reporter in worms, primary screen, SKN-1 inhibitor project, whole organism, uHTS, GFP/RFP fluorescence ratio, strain VP596 | C. elegans VP596 Pgst-4::GFP/RFP ratio, 24 h | inhibition, % at 21.8 µM | 0.49% of 360,000 active | AID 624304, 2012;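 active = interference check ratio from 0.5 to 1.5 plus GFP to RFP signal ratio inhibition reaching or exceeding a fixed threshold, cut at about 30% in these data, passing the limit was not always enough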
MPTP block: mitochondrial permeability transition pore inhibitors, primary screen, biochemical, isolated mouse mitochondria, absorbance. Ca2+ swelling absorbance, 30 min. inhibition, % at 10 µM. 1.4% of 360,000 active. AID 602449, 2012;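 active = inhibition of 50% or more, scaled per plate between neutral and stimulator controls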;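 also: 0% = DMSO wells given calcium and 100% = 1 mM EGTA wells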
* marks the source's active call; other numbers are inactive results; ? = inconclusive; . = no result given.

SMILES | ATG4B inh | F508del corr | CendR NRP1 mod | SKN-1 block | MPTP block
CCC1=C(OC(=O)N(CC)CC)N2C(=O)OC(=NCC3CC3)[C@]2(Cc2ccccc2)[C@H]2C1=CC[C@H]1C(=O)N(C)C(=O)[C@H]12 | -5.8 | 0.1 | 25.5* | -3.0 | -0.3
CCSc1ncc(/C=N/Nc2ccccc2)n1C | 0.3 | . | -0.3 | 45.0* | -0.2
COc1ccc(N2CCc3c(C)nc4c(OC)cccc4c32)cc1 | -2.4 | ? | -15.0 | 6.1 | 18.4
CN1CCN(S(=O)(=O)c2ccc(NC(=O)c3ccccc3Cl)cc2)CC1 | 2.0 | -1.2 | 5.4 | -12.6 | -1.2
COc1cc2c(cc1OC)C(=O)C(Br)CC2 (stereo not drawn) | . | . | 25.5* | 8.7 | 2.1
CC1=C/C(=C(/c2cc(C)c(O)c(Br)c2)c2ccccc2S(=O)(=O)O)C=C(Br)C1=O | 9.3 | 2.8 | 39.8* | 50.5* | 32.0
CCOc1ccc(OCCC(=O)OCC(=O)c2c(N)n(CC(C)C)c(=O)n(C)c2=O)cc1 | . | 0.9 | -1.5 | 4.0 | 0.5
CCN(CC)c1ccc(C(=O)O)cc1 | -6.0 | 1.8 | -10.9 | -0.6 | 0.6
CCCNC(=O)N[C@@H]1CC[C@@H](CCn2cc(C3CCCCC3)nn2)O[C@@H]1CO | . | -1.0 | . | . | .
CC1CC(C)CN(C(=O)c2ccncc2)C1 (stereo not drawn) | -9.6 | . | 13.5 | 32.0 | 2.7
CN1CCN(S(=O)(=O)c2ccc(NC(=O)Nc3cccc(Cl)c3)cc2)CC1 | -5.1 | . | 27.0* | -13.5 | 16.7
O=C(NNC(=S)Nc1ccc(F)cc1)c1cccc([N+](=O)[O-])c1 | 18.2 | 1.9 | 4.6 | 4.8 | 22.6
COc1ccc(NC(=O)NC(C(F)(F)F)C(F)(F)F)cc1 | -2.6 | . | 0.6 | 43.1* | -2.1
Cn1c(/C(C#N)=C(\O)c2ccc([N+](=O)[O-])s2)nc2ccccc21 | -11.4 | 1.7 | -18.7 | 40.4* | 0.7
Cc1nnc(NC(=O)c2ccccc2C(=O)O)s1 | -0.2 | . | 34.8* | -24.0 | -1.2
C#CCNC(=O)C1=C[C@@H](c2cn(C(C)=O)c3ccccc23)C[C@@H](OCCCCO)O1 | -1.5 | 0.9 | -23.0 | 44.8* | -2.7
CC(=NNC(=S)N(Cc1ccccn1)Cc1ccccn1)c1cnccn1 | 0.2 | 8.2* | 2.6 | 7.4 | -1.0
COC/C=C/C1=CC2=CC(=O)C(C)(OC(=O)c3cnc4ccccc4n3)C(=O)C2=CN1Cc1ccco1 (stereo not drawn) | 2.1 | -1.4 | 29.6* | 12.7 | -0.3
Cc1nnc(NC(=O)CSc2nnc(CCc3nc4ccccc4[nH]3)n2C)s1 | -12.0 | . | 7.6 | 2.0 | -0.7
COc1ccc(-c2cc(-c3ccc(C)cc3)n[nH]2)c(O)c1 | 7.9 | -0.8 | 6.3 | 38.9* | 0.7
COc1ccc(NC(=O)N(C)C[C@H]2Oc3ncc(-c4ccc(C#N)cc4)cc3C(=O)N([C@H](C)CO)C[C@H]2C)cc1 | . | -5.3 | . | . | .
CN(C)S(=O)(=O)c1cccc(NC(=S)NC2CCCCC2)c1 | 0.9 | 2.6 | 11.5 | 3.0 | 3.9
CC(Nc1nc(-c2ccc(F)cc2)cs1)c1nc2cc(C(F)(F)F)ccc2n1CCOCCO (stereo not drawn) | -3.1 | 0.5 | 28.5* | -2.3 | -0.2
CCOC(=O)c1nnc(-c2cccs2)nc1Oc1ccccc1C(=O)OC | -8.4 | . | 1.3 | -13.4 | -1.9
CCCC#Cc1ccc2c(c1)O[C@H](CN(C)C(=O)c1ccccn1)[C@@H](C)CN([C@@H](C)CO)S2(=O)=O | . | 3.0 | . | . | .
SMILES | ATG4B inh | F508del corr | CendR NRP1 mod | SKN-1 block | MPTP block
CC(=O)Nc1ccc(SC[C@H](Cc2ccccc2)N2CCN(CCc3ccccc3)CCC2=O)cc1 | -20.3 | 1.8 | 25.3* | 4.1 | -1.2
Cc1ccc(N2CC(C(=O)NCc3nnnn3-c3ccc(C)c(C)c3)CC2=O)cc1 (stereo not drawn) | -2.8 | -1.1 | -0.1 | -6.5 | 0.6
CCOC(=O)c1cn(CC)c2cc(N3CCOCC3)c(F)cc2c1=O | -4.7 | . | 1.1 | 39.9* | -3.4
O=C1CCN(Cc2ccccc2)S(=O)(=O)c2ccccc21 | -1.1 | 2.0 | 23.5* | 11.5 | -1.5
COc1cccc(S(=O)(=O)N[C@H]2CC[C@H](CC(=O)NCc3ccccc3)O[C@H]2CO)c1 | . | 0.7 | . | . | .
CCNC(=O)C[C@@H]1CC[C@@H]2[C@H](COc3ccc(NC(=O)c4ccccc4)cc3C(=O)N2C)O1 | . | -0.1 | . | . | .
CC(C)NC(=O)COc1coc(CN2CCN(c3ccccc3)CC2)cc1=O | 0.0 | -1.2 | 23.2* | 1.3 | -2.1
